Test: small molecules captured by biotinylated probe aFSTL3 – biochemical, small-molecule microarray, fluorescence 635/667, stem cell growth factor project, primary screen (AID 1064);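 also: measures binding of the biotinylated anti-FSTL3 antibody to printed compounds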
Details: higher = more signal

**Q.** For `COCCCNC(=O)[C@@]1(Cc2ccccc2)COC(c2ccc(OCCCO)cc2)=N1`, which composite z-score is on record?
**A.** 0.0674

**Q.** For `COC(=O)[C@]1(Cc2ccccc2CN=[N+]=[N-])N=C(c2ccc(OCCCO)cc2)O[C@@H]1c1ccccc1CN=[N+]=[N-]`, which composite z-score is on record?
**A.** 0.409

**Q.** For `O=C1NC(=O)C2C1C=CC(C(O)c1ccc(-c3ccccc3)s1)N2Nc1ccccn1` (stereo not given), which composite z-score is on record?
**A.** 0.536

**Q.** For `C=C(C(=O)CC[C@H](OC(=O)c1cccnc1)c1ccc(OCCO)cc1)C(C)C`, which composite z-score is on record?
**A.** -0.241

**Q.** Which composite z-score does the source give for `Cc1ccc(N2C(=O)c3ccccc3[C@](C)(C(=O)NC(C)C)[C@@H]2c2ccc(CO)cc2)nc1` here?
**A.** 1.57

**Q.** Which composite z-score does the source give for `CCCCC=C[C@@H](NC(=O)CCc1ccccc1)c1ccccc1` here?
**A.** 0.0413

**Q.** Which composite z-score does the source give for `C=CCC(OC(C)=O)[C@@H]1[C@@H](N(Cc2cccc3ccccc23)C(=O)c2ccc(C)cc2)c2cc(OCCCO)ccc2N1C(=O)c1ccc2ccccc2c1` (stereo not given in full) here?
**A.** -0.0181

**Q.** For `C[C@]12C(=O)N(CCCCCO)[C@@H]3C(=O)N(c4ccc(Cl)cc4)CC=CC31O[C@@H]1/C=C\CCCOC(=O)C12` (stereo not given in full), which composite z-score is on record?
**A.** 0.302

**Q.** For `O=C1c2ccccc2[C@](Cc2ccccc2I)(C(=O)NCC(F)(F)F)[C@H](c2ccc(CO)cc2)N1Cc1ccccc1`, which composite z-score is on record?
**A.** -0.213

**Q.** Which composite z-score does the source give for `O=C(O)[C@@]1(Cc2ccccc2)COC(c2ccc(OCCCO)cc2)=N1` here?
**A.** 0.805

**Q.** Which composite z-score does the source give for `COCCCNC(=O)[C@]1(Cc2ccccc2)N=C(c2ccc(OCCCO)cc2)O[C@@H]1c1ccccc1N=[N+]=[N-]` here?
**A.** 0.29

**Q.** For `COCCOC(=O)N1C(=O)[C@@]2(c3cc(C#Cc4ccc(OC)cc4)ccc31)[C@H](C(=O)N1CCc3cc(OC)c(OC)cc3C1)[C@H]1C(=O)O[C@H](c3ccccc3)[C@H](c3ccccc3)N1[C@@H]2c1ccc(OCCO)cc1`, which composite z-score is on record?
**A.** -0.172

**Q.** Which composite z-score does the source give for `CC(C)NC(=O)[C@@]1(Cc2ccccc2I)c2ccccc2C(=O)N(Cc2ccccc2C(F)(F)F)[C@H]1c1ccc(CO)cc1` here?
**A.** 0.695

**Q.** Which composite z-score does the source give for `COC(=O)[C@@]1(Cc2ccc(OC)cc2)[C@H]2c3cc(C(=O)N(C)C)n(Cc4cc(F)c(F)c(F)c4)c3C[C@H]2CN1C(=O)c1ccccc1` here?
**A.** 0.831

**Q.** Which composite z-score does the source give for `O=C1N(CCS(=O)(=O)c2ccccc2)Cc2ccccc2C[C@@]12COC(c1ccc(OCCCO)cc1)=N2` here?
**A.** 0.965

**Q.** With `Cc1ccc(S[C@]2(C(=O)O)CC(=O)N(Cc3ccccc3C(F)(F)F)[C@@H]2c2ccc(CO)cc2)cc1` as the compound, how does the composite z-score read?
**A.** 0.405

**Q.** Which composite z-score does the source give for `O=C1N(CCS(=O)(=O)c2ccccc2)c2ccccc2[C@H]2OC(c3ccc(OCCCO)cc3)=N[C@@]12CCS(=O)(=O)c1ccccc1` here?
**A.** 2.15

**Q.** For `CC(C)C(CO)N1C(=O)[C@@H]2[C@H]3C(=O)OCC=C[C@H]3OC23C=CCN(CCN2CCOCC2)C(=O)[C@@H]13` (stereo not given in full), which composite z-score is on record?
**A.** -0.565

**Q.** With `CC(C)(C)OC(=O)CC[C@@]1(C(=O)N2CCCCC2)N=C(c2ccc(OCCCO)cc2)O[C@@H]1c1ccccc1N=[N+]=[N-]` as the compound, how does the composite z-score read?
**A.** 0.358

**Q.** With `CCCCCCC#C[Si](O[C@H](c1ccccc1)c1cn(Cc2cccc(Cl)c2)nn1)(C(C)C)C(C)C` as the compound, how does the composite z-score read?
**A.** -0.194

**Q.** With `C=CCOC(=O)[C@@H]1[C@H]2C(=O)O[C@H](c3ccccc3)[C@H](c3ccccc3)N2[C@H](c2ccc(OCCOC(=O)[C@@H]3C[C@@H]4C(=O)N5CCC[C@H]5C(=O)N4[C@@H]3c3cccc(OCCO)c3)cc2)[C@@]12C(=O)Nc1ccc(I)cc12` as the compound, how does the composite z-score read?
**A.** -0.396

**Q.** Which composite z-score does the source give for `C=CCC(OC(C)=O)[C@@H]1[C@@H](N(Cc2cccc3ccccc23)C(=O)Cc2ccc(F)cc2)c2cc(OCCCO)ccc2N1C(=O)Cc1ccc(OC)cc1` (stereo not given in full) here?
**A.** -0.449

**Q.** Which composite z-score does the source give for `CO[C@H]1O[C@H](CO)[C@@H](OC(=O)Nc2ccc(C(F)(F)F)cc2)[C@H](OC(=O)Nc2ccccc2)[C@H]1OC(=O)Nc1ccccc1` here?
**A.** 0.113

**Q.** With `C=C(COC)C(=O)CC[C@H](OC(=O)c1ccccc1-c1ccccc1C(=O)O)c1ccc(CO)o1` as the compound, how does the composite z-score read?
**A.** -0.326

**Q.** With `CC(C)CNC(=O)[C@@]1(C)c2ccccc2C(=O)N(Cc2ccccc2)[C@H]1c1ccc(CO)cc1` as the compound, how does the composite z-score read?
**A.** 1.69

**Q.** Which composite z-score does the source give for `CCC[C@@H]1C[C@@]1(CCC)[C@@H](NC(=O)c1ccco1)c1ccc(Cl)cc1` here?
**A.** -0.0089

**Q.** Which composite z-score does the source give for `[N-]=[N+]=NCc1ccccc1[C@H]1OC(c2ccc(OCCCO)cc2)=N[C@@]1(Cc1ccccc1)C(N)=O` here?
**A.** 0.712

**Q.** For `COc1ccc([Si](C)(C)[C@H]2[C@H](CCO)O[C@@]3(C(=O)N(Cc4cccc(N5CCOC5=O)c4)c4ccccc43)[C@@H]2C)cc1`, which composite z-score is on record?
**A.** -0.167

**Q.** With `C[N+](C)(C)CCCC[C@@H]1NC(=O)[C@@H]2C[C@H](C(=O)NCCCCCNC(=O)CS)[C@H](c3cccc(OCCO)c3)N2C1=O` as the compound, how does the composite z-score read?
**A.** -0.129

**Q.** For `COCCOC(=O)N1C(=O)[C@@]2(c3cc(C#CC4(O)CCCCCC4)ccc31)[C@H](C(=O)NC[C@H](O)c1ccccc1)[C@H]1C(=O)O[C@H](c3ccccc3)[C@H](c3ccccc3)N1[C@@H]2c1ccc(OCCO)cc1`, which composite z-score is on record?
**A.** -0.38

**Q.** With `COc1cccc(C)c1NC(=O)O[C@H]1[C@H](OC(=O)Nc2ccccc2)[C@H](OC(=O)Nc2ccccc2)[C@@H](OC)O[C@@H]1CO` as the compound, how does the composite z-score read?
**A.** -0.306

**Q.** For `COC(=O)[C@@]1(Cc2ccccc2)[C@H]2c3cc(C(=O)N4CCCC4)n(Cc4ccccc4)c3C[C@H]2CN1C(=O)c1ccccc1`, which composite z-score is on record?
**A.** 0.425

**Q.** With `COc1cc2c(cc1OC)CN(C(=O)[C@@H]1[C@H]3C(=O)O[C@H](c4ccccc4)[C@H](c4ccccc4)N3[C@H](c3ccc(OCCO)cc3)[C@@]13C(=O)Nc1ccc(C#CCCO)cc13)CC2` as the compound, how does the composite z-score read?
**A.** -0.0108

**Q.** Which composite z-score does the source give for `COc1ccc([Si](C)(C)[C@@H]2[C@@H](CC(=O)N(CCO)Cc3ccccc3)O[C@]3(C(=O)N(C)c4c(Br)cc(C)cc43)[C@H]2C)cc1` here?
**A.** -0.106

**Q.** With `COC(=O)[C@@]1(Cc2ccccc2)[C@H]2c3cc(C(=O)N4CCCC4)n(Cc4ccc(OC(F)(F)F)cc4)c3C[C@H]2CN1C(=O)c1ccccc1` as the compound, how does the composite z-score read?
**A.** 1.38

From PubChem BioAssay
